Results as given in PubChem BioAssay AID1159580 (chemical genetic matrix, 2015).
Screen size: about 5,500 compounds; about 2,000 (36%) were called active. Roughly 18% stayed inconclusive and do not appear here. Cut-off read from the data, not from the text of the source: active = normalized growth mostly below about 0.91 (no sharp cut-off); inconclusive = no clear call, values can overlap the other calls; inactive = mostly above about 0.92. Some of the results follow.

Assay: chemical genetic growth profiling, strain panel (AID 1159580);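 note: tested at 20 µM; growth read once vehicle control cultures reached saturation at 30 °C; 1 = growth at the plate median or of vehicle wells; lower values mean less growth of the strain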
Settings: S. cerevisiae deletion strains, growth OD
[1] = locus YHR030C, strain SLT2, hits give low values

Measured: normalized growth

c1ccc(-c2ccc(-c3csc(-c4cccnc4)n3)cc2)cc1
inactive: locus YAL013W, strain DEP1, hits give low values 1.01 | locus YBR229C, strain ROT2, hits give low values 1.02 | locus YCL061C, strain MRC1, hits give low values 0.951 | locus YDL101C, strain DUN1, hits give low values 0.972 | locus YDR150W, strain NUM1, hits give low values 1 | locus YEL061C, strain CIN8, hits give low values 1.01 | locus YGR078C, strain PAC10, hits give low values 0.997 | [1] 1.04 | locus YHR087W, strain rtc3, hits give low values 1.01 | locus YJL187C, strain SWE1, hits give low values 0.979 | locus YJR043C, strain POL32, hits give low values 0.975 | locus YJR075W, strain HOC1, hits give low values 1.03 | locus YKL190W, strain CNB1, hits give low values 1.02 | locus YLR039C, strain RIC1, hits give low values 1.01 | locus YLR058C, strain SHM2 (second series), hits give low values 1.02 | locus YLR085C, strain ARP6, hits give low values 0.991 | locus YLR262C, strain YPT6, hits give low values 1.09 | locus YML094W, strain GIM5, hits give low values 1 | locus YMR219W, strain ESC1, hits give low values 1.02 | locus YMR263W, strain SAP30, hits give low values 0.992 | locus YMR307W, strain GAS1, hits give low values 0.896 | locus YNL153C, strain GIM3, hits give low values 0.956 | locus YNL298W, strain CLA4 (second series), hits give low values 1.04 | locus YNL322C, strain KRE1, hits give low values 1.03 | locus YNR030W, strain Alg12, hits give low values 1.01 | locus YOL006C, strain TOP1, hits give low values 1.08 | locus YPL055C, strain LGE1, hits give low values 0.944 | locus YPL241C, strain CIN2, hits give low values 0.979 | locus YPR135W, strain CTF4, hits give low values 1.08

c1cncc(C2=NCCC2)c1
inactive: [1] 1.02 | locus YHR079C, strain IRE1, hits give low values 1.01 | locus YJL095W, strain BCK1, hits give low values 1.02 | locus YJR066W, strain TOR1, hits give low values 0.938 | locus YLR113W, strain HOG1, hits give low values 0.905 | locus YNL183C, strain NPR1, hits give low values 0.952 | locus YOR231W, strain MKK1, hits give low values 1.01 | locus YPL256C, strain CLN2, hits give low values 0.99
